Compound activity: PubChem, Emory University Molecular Libraries Screening Center
14-3-3 PPI: modulators of human 14-3-3 gamma - Raf peptide interaction; P61981; FP, 14-3-3gamma / TMR-pS259-Raf peptide binding; inhibition, % at 40 µM; hit rate 0.19% among 160,000; AID 422; in the data active = inhibition above about 30%;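 note: 0% = protein plus tracer without compound and 100% = blank with tracer alone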
Target sequence (P61981 whole entry, looked up): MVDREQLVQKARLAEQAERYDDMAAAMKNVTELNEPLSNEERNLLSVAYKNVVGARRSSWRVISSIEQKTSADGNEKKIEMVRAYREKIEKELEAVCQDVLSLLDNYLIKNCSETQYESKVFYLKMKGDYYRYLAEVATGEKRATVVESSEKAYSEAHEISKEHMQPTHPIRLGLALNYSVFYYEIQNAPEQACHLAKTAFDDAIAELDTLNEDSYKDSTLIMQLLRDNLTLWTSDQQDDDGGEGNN
The depositor's hits bear a star; ! = a repeat was not active. Shown is part of a subset that was picked to be rich in hits.

SMILES	14-3-3 PPI
Cc1cccc(C(=O)n2cnc3cc(C)c(C)cc32)c1	-1.6
COC(=O)c1c(NC(=O)COc2cc(C)c(Cl)c(C)c2)sc(C)c1C	-6.3
O=C1C=C(NCc2cccnc2)C2(CCCCC2)O1	-1.3
CCN1CCN(C(=O)C2CCN(S(=O)(=O)N3CCOCC3)CC2)CC1	-3.8
CC(=O)Nc1ccc(N=Cc2nc(-c3ccc(C)cc3)oc2O)cc1	-6.5
O=C(CN1C(=O)c2ccc([N+](=O)[O-])cc2C1=O)Nc1ccccc1[N+](=O)[O-]	3.1
COc1cc2c(cc1OC)C(COc1cc(C)cc(C)c1)N(C(=O)Nc1ccccc1)CC2 (centres undefined)	-20.0
COc1ccccc1CNc1nc(-c2ccc(Br)cc2)nc2ccccc12	-5.1
O=C(CN1CCN(Cc2ccccc2Cl)C1=O)NCc1cccnc1	-4.7
CCCCC1(C(=O)OCC)CC(CN2CCOCC2)OC1=O (centres undefined)	54.2*
Cc1cccc(N(CC(=O)Nc2c(C)cccc2C)S(=O)(=O)c2ccccc2)c1C	1.9
CCc1ccc(NC(=O)c2ccc(F)c(S(=O)(=O)NC3CCCCC3C)c2)cc1 (centres undefined)	-4.6
Cc1ccc(C(=O)Oc2ccc(C3C4=C(CCCC4=O)NC4=C3C(=O)c3ccccc34)cc2)cc1 (centres undefined)	-65.5
CC12COc3ccccc3C1c1sc(=O)[nH]c1SC2 (centres undefined)	107.5*
COc1ccc(-c2ccc3c(N)c(C(=O)c4ccc5c(c4)OCCO5)sc3n2)cc1	70.8*
Cc1ccccc1NC(=O)CCC(=O)OCC(=O)c1ccc(C)c([N+](=O)[O-])c1	-7.6
CCCCn1c(N2CCOCC2)nc2c1c(=O)[nH]c(=O)n2C	-11.1
C=CCSc1nnc2c(n1)OC(c1ccc(OC)c(OC)c1)Nc1ccccc1-2 (centres undefined)	-3.9
COC(=O)C1=C(C)N(C)C(C)=C(C(=O)OC)C1c1ccc(C(=O)OC)cc1	113.4*
CCCC(=O)Nc1c2c(nn1-c1cccc(Cl)c1)CS(=O)C2 (centres undefined)	-11.4
COc1cccc2cc(C(=O)C[n+]3ccc(N(C)C)cc3)c(=O)oc12	-5.4
Cc1ccc(N=Cc2cc(Cl)cc([N+](=O)[O-])c2O)c(O)c1	-51.8
O=C1c2cccc3cccc(c23)C(=O)N1c1ccccc1	3.8
O=C(CN(Cc1ccccc1)S(=O)(=O)c1ccccc1)NCc1ccncc1	33.1*
CC(=O)c1ccc(NC(=NS(=O)(=O)c2ccc(C)cc2)c2ccc(Cl)cc2)cc1	-10.6
SMILES	14-3-3 PPI
CC(=O)C(CCC#N)(CCC#N)c1ccccc1	-12.9
Cc1ccc(C(=O)N2CCN(c3ccc(Cl)cc3[N+](=O)[O-])CC2)cc1	-2.4
CCOC(=O)Cc1ccc(NCc2cccs2)cc1	-3.0
CCCSc1nnc2c(n1)OC(c1ccco1)Nc1ccccc1-2 (centres undefined)	-10.0
Cc1cccc(N(CC(=O)NC2CCCCC2)S(=O)(=O)c2ccccc2)c1C	37.6*
COc1ccc(C2CC(c3ccc(I)cc3)Nc3ncnn32)c(OC)c1OC (centres undefined)	-3.6
CCOC(=O)c1c(NC(=O)CN2CCOCC2)sc2c1CCCC2	-7.9
CN1CCc2c(sc(/N=C/c3cccs3)c2C(N)=O)C1	-37.5
O=C(NCCc1ccccc1)c1cc(Sc2ccc(F)cc2)nc2ccccc12	7.6
COc1cc(C(=O)Nc2cc(-c3nc4ccccc4[nH]3)ccc2C)cc(OC)c1OC	-1.0
Cc1ccc(-c2nc3cc(N=Cc4cc(C)cc([N+](=O)[O-])c4O)ccc3o2)cc1	53.5*
O=C(Cc1ccccc1)Nc1cccc2c1C(=O)c1ccccc1C2=O	-14.2
Cc1c(C(=O)N2CCN(c3ccccc3)CC2)sc2ncn(CC(=O)N3CC(C)CC(C)C3)c(=O)c12 (centres undefined)	2.6
COc1ccccc1N1CCN(C(=O)c2cc3n(n2)C(C(F)(F)F)CC(c2ccc(Cl)cc2)N3)CC1 (centres undefined)	-3.9
O=C(CCN1C(=O)c2ccccc2C1=O)NCc1ccncc1	-1.0
O=C(Nc1ccccc1Cl)c1cc(S(=O)(=O)N2CCCc3ccccc32)ccc1F	3.9
N#Cc1cc(-c2ccccc2C(F)(F)F)no1	7.4
Fc1ccccc1C1C=C(c2cccnc2)Nc2nc3ccccc3n21 (centres undefined)	47.3*
COC(=O)C1=C(C)NC2=C(C(=O)CC(c3ccc(OC)cc3)C2)C1c1cccc(OC)c1OC (centres undefined)	-2.0
COc1ccc(-n2c(SCC(=O)c3ccc(Cl)cc3)nc3ccsc3c2=O)cc1	-14.3
CCCCSc1nnc2c(n1)OC(c1ccccc1OC)Nc1ccccc1-2 (centres undefined)	-0.7
O=C(Nc1ccc(Cl)cc1)c1cnc2ccccc2n1	-2.8
COc1cc(C=Nc2ccc(N(C)C(C)=O)cc2)ccc1OC(C)=O	3.2
Cn1c(NCc2ccco2)nc2c1c(=O)n(Cc1ccccc1F)c(=O)n2C	-13.3
CC(C)(C)C(=O)C1C(c2ccccc2F)C(C#N)(C#N)C2c3ccccc3C=CN12 (centres undefined)	-22.1
SMILES	14-3-3 PPI
O=[N+]([O-])c1cc(Cl)cc(C=Nc2ccc(Cl)c(-c3nc4ccccc4o3)c2)c1O	-21.1
COc1ccc(NS(=O)(=O)c2cccc3nsnc23)cc1	-7.8
CN(C)c1ccc(/C=C2\C(=O)Nc3ccccc32)cc1	38.3*
O=C(O)c1cc(-c2ccc(F)cc2)nc2ccccc12	2.1
O=[N+]([O-])c1ccc(N2CCCC2)c(S(=O)(=O)N2CCOCC2)c1	-4.5
O=C(CN1CCN(Cc2ccc(F)cc2)C1=O)NCc1ccccc1Cl	-10.2
COc1ccc(N=Cc2cc(Cc3ccccc3Cl)cc([N+](=O)[O-])c2O)cc1OC	79.0*
Cc1ccc(CSc2nnc3c(n2)OC(c2ccncc2)Nc2ccccc2-3)cc1 (centres undefined)	75.9*
Fc1ccccc1C1C=C(c2cccc(Br)c2)Nc2nc3ccccc3n21 (centres undefined)	-11.1
CS(=O)(=O)Nc1cccc(C2=NN(S(C)(=O)=O)C(c3ccco3)C2)c1 (centres undefined)	-230.2
O=C(O)CCCNc1cc(N2CCN(C3CCCCC3)CC2)c2noc3c2c1C(=O)c1ccccc1-3	-103.7
COc1ccccc1Nc1cc(C(=O)NCCCN2CCCC(C)C2)c2ccccc2n1 (centres undefined)	-5.7
N#Cc1c(/N=C/c2ccco2)sc2c1CCCCC2	-6.6
CC1CCCCN1C(=O)c1cc2nc(-c3cccs3)cc(C(F)(F)Cl)n2n1 (centres undefined)	0.2
CCOc1ccc(-c2n[nH]c3c2C(c2ccccc2)N(c2ccc(Br)cc2)C3=O)cc1 (centres undefined)	134.1*
Fc1ccccc1C1C=C(c2cccs2)Nc2nnnn21 (centres undefined)	-7.7
CC(=O)Nc1ccc(S(=O)(=O)N2CCN(C(=O)c3ccc([N+](=O)[O-])cc3)CC2)cc1	-5.1
CC(C)CCNC(=O)C1CCCN(S(=O)(=O)N2CCCCCC2)C1 (centres undefined)	-7.8
COc1cccc(NC(=O)c2nn(-c3ccccc3OC)c(=O)c3ccccc23)c1	8.4
Cc1ccc(NC(=O)CN(C)S(=O)(=O)c2ccc(Br)s2)c(Cl)c1	-3.7
CN1CCc2c(sc(/N=C/c3ccco3)c2C(N)=O)C1	47.8*
CCOc1cc(C2c3c(-c4ccc(OC)cc4)n[nH]c3C(=O)N2c2ccc(Br)cc2)ccc1O (centres undefined)	4.5
O=C(CCN1C(=O)c2ccccc2C1=O)NCc1ccccn1	177.4*
O=C1c2cccc3c(NCCO)ccc(c23)C(=O)N1CCO	8.5
O=C(CN1C(=O)c2ccc([N+](=O)[O-])cc2C1=O)Nc1ccc(O)cc1C(=O)O	37.2*
Cc1ccc2cc3cc(C(=O)N4CCN(c5ccc([N+](=O)[O-])cc5)CC4)oc3nc2c1	-13.2
CCN1CCN(C(=O)c2sc3nc(C)nc(N(C)c4ccc(C(C)C)cc4)c3c2C)CC1	3.6
CC(=O)N1CCc2cc(Br)cc(S(=O)(=O)NCCN(C)Cc3ccccc3)c21	-1.5
COc1ccc2nc(N=CN(C)C)sc2c1	-0.3
Cc1cc(C=Nc2ccc(N3CCOCC3)cc2)c(O)c([N+](=O)[O-])c1	86.0*
